From the supplement of paper PMC6522484
± gives the standard deviation of the averaged measurements.

What was measured:
DLD1 [1] = assay: cell viability (CellTiter-Glo) relative to plate median (fraction of plate median); higher = more viable cells; conditions: 5 µM; treatment time 24 h; reporter: 7TFP
How it was run: (§1)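 Library compounds, at a final 5 µM, stayed on reporter cells for 24 h. The cells were colorectal cancer lines stably transduced with lentiviral TCF/Wnt firefly luciferase reporters, seeded in 384-well plates 24 h before dosing. Firefly luciferase or CellTiterGlo luminescence from parallel plates was normalised to the plate median in webcellHTS2 (additive, no log transformation), and two independent replicates were averaged.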

HCT116 [2] = assay: as above; conditions: 5 µM; treatment time 24 h; reporter: TCF4/Wnt
How it was run: as §1

SW480 [3] = assay: as above; conditions: 5 µM; treatment time 24 h; reporter: 7TFP
How it was run: as §1

DLD1 [4] = assay: TCF/Wnt firefly luciferase reporter signal relative to plate median (fraction of plate median); higher = higher Wnt reporter signal; conditions: 5 µM; treatment time 24 h; reporter: 7TFP
How it was run: as §1

SW480 [5] = assay: as above; conditions: 5 µM; treatment time 24 h; reporter: 7TFP
How it was run: as §1

DLD1 [6] = assay: TCF/Wnt firefly luciferase reporter signal relative to plate median (fraction of plate median); higher = higher Wnt reporter signal; conditions: 10 µM, treatment time 24 h
How it was run: (§2)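 Colorectal cancer cell lines stably transduced with lentiviral TCF/Wnt firefly luciferase reporters (7TFP or TCF4/Wnt) were seeded in 384-well plates. 24 h later they received kinase inhibitor library compounds at a final 10 µM for 24 h. Parallel plates were read for firefly luciferase or CellTiterGlo luminescence on a Tecan F500 reader. Each well's signal was normalised to the plate median (webcellHTS2, additive, no log transformation), and the mean of two independent replicates is reported.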

HCT116 [7] = assay: as above; conditions: 10 µM; treatment time 24 h; reporter: TCF4/Wnt
How it was run: as §2

SW480 [8] = assay: as above; conditions: 10 µM; treatment time 24 h; reporter: 7TFP
How it was run: as §2

Structure (SMILES)	cell viability (DLD1 [1])	cell viability (HCT116 [2])	cell viability (SW480 [3])	TCF/Wnt firefly luciferase reporter signal (DLD1 [4])	TCF/Wnt firefly luciferase reporter signal (SW480 [5])	TCF/Wnt firefly luciferase reporter signal (DLD1 [6]; reporter: 7TFP)	TCF/Wnt firefly luciferase reporter signal (DLD1 [6]; reporter: TCF4/Wnt)	TCF/Wnt firefly luciferase reporter signal (HCT116 [7])	TCF/Wnt firefly luciferase reporter signal (SW480 [8])
CN(C)CC/C=C1/c2ccccc2Sc2ccc(Cl)cc21	0.835 ± 0.21	0.98 ± 0.019	0.934 ± 0.016	1.07 ± 0.042	0.967 ± 0.061	–	–	–	–
COc1ccc2c(c1)[C@@]1(C)CC[C@@H](O)C[C@@H]1CC2 [12-METHOXY-4,4-BISNOR-5alpha-8,11,13-PODOCARPATRIEN-3-OL]	1.02 ± 0.014	1.1 ± 0.13	0.984 ± 0.037	1.03 ± 0.11	0.937 ± 0.021	–	–	–	–
CC(C)(Oc1ccc(C2CC2(Cl)Cl)cc1)C(=O)O (stereo not drawn)	1.06 ± 0.05	0.968 ± 0.074	1.06 ± 0.014	0.943 ± 0.18	0.963 ± 0.17	–	–	–	–
CCN(CC)CCNC(=O)c1cc(S(C)(=O)=O)ccc1OC	0.99 ± 0.13	1.025 ± 0.0071	1 ± 0.023	0.971 ± 0.084	0.925 ± 0.039	–	–	–	–
COc1cc2c3cc1Oc1cc(ccc1O)C[C@@H]1c4c(cc(OC)c(O)c4Oc4ccc(cc4)C[C@@H]3N(C)CC2)CC[N+]1(C)C	0.992 ± 0.012	1.01 ± 0.1	1.01 ± 0.045	0.977 ± 0.089	1.07 ± 0.05	–	–	–	–
CC(C)(S)[C@@H](N)C(=O)O	0.991 ± 0.027	0.956 ± 0.13	0.9765 ± 0.0092	1.09 ± 0.014	1.16 ± 0.11	–	–	–	–
COC(=O)C[C@H]1C2(C)CC34OC5(C)O[C@@]6([C@H](OC)C(OC(=O)C(C)C)[C@]7(C)C(/C(=C(/OC)C(C)C)C(=O)O[C@H]7c7ccoc7)[C@@]6(O5)[C@H](OC)[C@@]3(OC)C2OC(C)=O)[C@]14C (stereo partly drawn)	1.025 ± 0.0071	0.916 ± 0.013	0.9595 ± 0.00071	0.883 ± 0.065	0.903 ± 0.016	–	–	–	–
O=C(O)c1cc2cc(F)ccc2[nH]1	1.02 ± 0.053	1.115 ± 0.0071	1.07 ± 0.085	0.963 ± 0.0057	1.08 ± 0.085	–	–	–	–
NCCCS(=O)(=O)O	0.999 ± 0.044	0.993 ± 0.052	0.974 ± 0.011	0.969 ± 0.14	1.11 ± 0.05	–	–	–	–
Nc1nc2c(ncn2[C@@H]2O[C@H](CO)[C@@H](O)[C@H]2O)c(=O)[nH]1 [Guanosin]	0.915 ± 0.033	0.934 ± 0.044	0.903 ± 0.023	0.927 ± 0.019	0.88 ± 0.014	–	–	–	–
CC(=O)O[C@H]1C[C@@H](OC(C)=O)C(C)(C)C2C[C@@H](O)[C@]3(C)C(CC[C@@]4(C)[C@H](c5ccoc5)OC(=O)[C@H]5O[C@]543)[C@]21C (stereo partly drawn)	1.04 ± 0.042	1.06 ± 0.014	1.01 ± 0.073	0.977 ± 0.033	1.02 ± 0.061	–	–	–	–
C[C@@H]1CC[C@H]2C(C)(C)[C@H]3C[C@@]12CC[C@@]3(C)O	1.02 ± 0.029	1.07 ± 0.057	1.03 ± 0.021	1.03 ± 0.014	0.94 ± 0.083	–	–	–	–
CO[C@@]1(NC(=O)C(C(=O)O)c2ccc(O)cc2)C(=O)N2C(C(=O)O)=C(CSc3nnnn3C)CO[C@@H]21 (stereo partly drawn)	1.06	1.02 ± 0.021	1.07	0.962 ± 0.097	1.06 ± 0.035	–	–	–	–
Cc1cc(CC(=O)O)n(C)c1C(=O)c1ccc(Cl)cc1	1.07 ± 0.035	0.999 ± 0.03	1.05	1.12 ± 0.24	0.97 ± 0.13	–	–	–	–
O=c1cc(-c2cc(O)c(O)c(O)c2)oc2cc(O)cc(O)c12	1.02 ± 0.014	1.06 ± 0.057	0.943 ± 0.031	1 ± 0.057	0.952 ± 0.059	–	–	–	–
O=C(O)CCC(=O)Nc1ccc(S(=O)(=O)Nc2nccs2)cc1	0.9765 ± 0.0064	1.02 ± 0.028	1.04 ± 0.035	0.935 ± 0.12	1.03 ± 0.028	–	–	–	–
CCC1(C)CC(=O)NC1=O (stereo not drawn)	0.932 ± 0.018	1.09 ± 0.021	1 ± 0.022	1.15 ± 0.11	0.865 ± 0.0092	–	–	–	–
C[N+]1(CCCCC[N+]2(C)CCCC2)CCCC1	0.998 ± 0.018	1.01 ± 0.039	0.995 ± 0.064	0.888 ± 0.21	0.98 ± 0.071	–	–	–	–

Structure (SMILES)	cell viability (DLD1 [1])	cell viability (HCT116 [2])	cell viability (SW480 [3])	TCF/Wnt firefly luciferase reporter signal (DLD1 [4])	TCF/Wnt firefly luciferase reporter signal (SW480 [5])	TCF/Wnt firefly luciferase reporter signal (DLD1 [6]; reporter: 7TFP)	TCF/Wnt firefly luciferase reporter signal (DLD1 [6]; reporter: TCF4/Wnt)	TCF/Wnt firefly luciferase reporter signal (HCT116 [7])	TCF/Wnt firefly luciferase reporter signal (SW480 [8])
CCN(CC)CCNC(=O)COc1ccc(OC)cc1	0.875 ± 0.03	0.928 ± 0.035	0.973 ± 0.038	1.09 ± 0.064	1.02 ± 0.029	–	–	–	–
COc1ccc2c(c1)OC[C@@H](Cc1ccc(OC)c(OC)c1)[C@H]2O	1.09 ± 0.078	1.06 ± 0.11	0.993 ± 0.095	0.944 ± 0.011	0.94 ± 0.018	–	–	–	–
COc1ccc(C(=O)/C=C/c2ccccc2)cc1	0.964 ± 0.0028	0.977 ± 0.0085	0.972 ± 0.069	0.936 ± 0.04	0.944 ± 0.15	–	–	–	–
FC(F)(F)C(Cl)Br (stereo not drawn)	0.964 ± 0.035	0.898 ± 0.011	0.9715 ± 0.0035	1.02 ± 0.028	1.1 ± 0.092	–	–	–	–
OCc1ccccc1O	1.11 ± 0.14	1.19 ± 0.035	1.14 ± 0.05	1.06 ± 0.12	0.866 ± 0.042	–	–	–	–
O=c1occ(C(O)CO)c2cccc(O)c12 (stereo not drawn) [Oospoglycol]	0.886 ± 0.079	0.9515 ± 0.0035	0.976 ± 0.09	1.1 ± 0.11	1.01 ± 0.15	–	–	–	–
Cc1ccccc1-n1c(Cn2nc(-c3cccc(O)c3)c3c(N)ncnc32)nc2cccc(C)c2c1=O	–	–	–	–	–	1.07 ± 0.042	0.89 ± 0.021	0.841 ± 0.44	1.07 ± 0.12
Cc1cc2c(s1)Nc1ccccc1N=C2N1CCN(C)CC1	0.979 ± 0.0057	1.14 ± 0.12	1.03 ± 0.063	1.05 ± 0.071	–	–	–	–	–
CC(C)CCCC(C)C1CCC2C3=CCC4CC(O)CCC4(C)C3CCC21C (stereo not drawn)	1.05 ± 0.064	1.07 ± 0.11	1.02 ± 0.043	0.891 ± 0.083	0.897 ± 0.12	–	–	–	–
Oc1cccc(O)c1	1.02 ± 0.072	0.985 ± 0.013	1.01 ± 0.02	0.873 ± 0.074	1.02 ± 0.055	–	–	–	–
Cc1coc2c1C(=O)C(=O)c1c-2ccc2c1CCCC2(C)C	1.03 ± 0.043	0.999 ± 0.016	1.05 ± 0.028	0.785 ± 0.064	0.994 ± 0.14	–	–	–	–
NC1(C(=O)O)CC1	0.997 ± 0.061	0.9665 ± 0.0021	0.9795 ± 0.0064	0.885 ± 0.045	0.919 ± 0.059	–	–	–	–
CCC(=O)C(CC)C(O)C(C)CC(C)C1OC(=O)CC2(O)CC=C(C)C(O2)/C(C)=C/CCCC(OC2CC(OC(N)=O)C(O)C(C)O2)/C=C\C(C)C(O)C1C (stereo not drawn)	1.08 ± 0.16	1	0.99 ± 0.015	0.87 ± 0.067	0.974 ± 0.025	–	–	–	–
CC(=O)O[C@@H]1C[C@H]2C(C)(C)C(=O)CC[C@]2(C)[C@H]2CC[C@@]3(C)[C@H](c4ccoc4)OC(=O)[C@H]4O[C@]43[C@@]21C	0.999 ± 0.086	0.986 ± 0.011	1.01 ± 0.026	0.949 ± 0.087	0.899 ± 0.021	–	–	–	–
O=C(Nc1ccc(C(=O)O)c(O)c1)c1ccccc1	1.065 ± 0.0071	0.924 ± 0.011	1.01 ± 0.032	0.83 ± 0.016	1.07 ± 0.05	–	–	–	–
COc1ccc(/C=C/C(=O)c2ccc(O)cc2O)cc1	0.938 ± 0.088	0.947 ± 0.065	1.035 ± 0.0071	1.085 ± 0.0071	0.794 ± 0.054	–	–	–	–
OC[C@H]1O[C@@H](O[C@@H]2[C@@H](CO)OC(O)(CO)[C@H]2O)[C@H](O)[C@@H](O)[C@H]1O (mixture of isomers)	0.999 ± 0.0014	0.99 ± 0.028	0.984 ± 0.0028	1.07 ± 0.18	1.02 ± 0.034	–	–	–	–
